Screens: PubChem BioAssay, National Center for Advancing Translational Sciences (NCATS)
Hits are enriched below; roughly 8.8% of the tested compounds scored in any of these assays.
HttQ103 aggreg: inhibitors of mutant huntingtin aggregate formation in PC12 cells. PC12 HttQ103-GFP aggregates, Acumen cytometry, 40 h. Potency, µM (top dose mostly 46.1 µM), most hits filed as inhibitors. hit rate 1.1% among 220,000. AID 1688; active = well fitted curve in the direction sought with a large enough effect; inconclusive = small, poorly fitted or top-dose-only effect, or another doubt; inactive = no such curve, though single readings can be large; an effect the other way counts as inactive or inconclusive; also: nearly all actives have a fitted effect of over 60% in size
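Multiplexed with ATP-based cell death, this channel scores GFP aggregates in PC12 cells expressing inducible HTTex1-Q103-GFP. Induction used 100 nM tebufenozide; compounds were tested in concentration series.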
LMNA splice mod: LMNA splicing modulation; HeLa LMNA splicing GFP/RFP minigene ratio, 48 h; Potency, µM (highest dose often 46.1 µM), most hits filed as inhibitors; hit rate 0.01% among 200,000; AID 1487; active = well fitted inhibition curve with a large enough effect in the signal ratio, with a control signal flat, not every such curve was filed as active; inconclusive = small, poorly fitted or top-dose-only effect, or effect the other way, or a change in a side signal; the % refers to the signal ratio
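S3 HeLa stable clones carrying a lamin A-EGFP splicing minigene plus DsRed2 were seeded at 600 cells/well in Opti-MEM with 2% FBS, pin-dosed and incubated 48 h at 37°C. Acumen cytometry (488 nm) gave the GFP/RFP total-intensity ratio.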
HPGD block: blocks human HPGD enzyme activity; P15428; purified HPGD, NADH fluorescence kinetic, PGE2 substrate; Potency, µM, hits mostly inhibitors; hit rate 4.3% among 150,000
Target sequence (P15428 whole entry, looked up): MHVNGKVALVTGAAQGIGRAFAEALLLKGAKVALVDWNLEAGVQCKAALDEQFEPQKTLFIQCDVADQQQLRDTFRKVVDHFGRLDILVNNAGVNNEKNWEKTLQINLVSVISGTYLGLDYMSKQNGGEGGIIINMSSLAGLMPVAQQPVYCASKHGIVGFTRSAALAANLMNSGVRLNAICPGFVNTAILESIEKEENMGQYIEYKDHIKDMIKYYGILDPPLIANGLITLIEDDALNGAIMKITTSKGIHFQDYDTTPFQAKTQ
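20 nM HPGD preincubated 15 min at room temperature with compound in 50 mM Tris-HCl pH 8, 0.01% Tween 20. Started with 1 mM NAD+ and 30 uM prostaglandin E2; NADH fluorescence (360/450 nm) read 5 times over 30-s intervals, last minus first.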
HTT ATP protect: cytoprotection in Huntington HTT-Q103 PC12 cell model; PC12 HTT-Q103 induced, cytoprotection, ATP luminescence, 40 h; Potency, µM (doses to about 56.4 µM), hits mostly activators; hit rate 0.14% among 230,000; AID 1471; active = well fitted curve in the direction sought with a large enough effect; inconclusive = small, poorly fitted or top-dose-only effect, or another doubt; inactive = no such curve, though single readings can be large; an effect the other way counts as inactive or inconclusive; also: nearly all actives have a fitted effect of over 45% in size
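ATP quantification (ATPlite) reports survival of PC12 cells in which tebufenozide, 100 nM final, switches on Htt exon 1 with 103 glutamines linked to GFP; compounds are titrated.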
ALDH1A1 inh: blocks purified human ALDH1A1 activity; AID 1030; P00352; Purified ALDH1A1, NADH fluorescence, propionaldehyde substrate; hit rate 7.3% among 220,000; Potency, µM (doses to about 75.3 µM), hits mostly inhibitors
Target sequence (P00352 whole entry, looked up): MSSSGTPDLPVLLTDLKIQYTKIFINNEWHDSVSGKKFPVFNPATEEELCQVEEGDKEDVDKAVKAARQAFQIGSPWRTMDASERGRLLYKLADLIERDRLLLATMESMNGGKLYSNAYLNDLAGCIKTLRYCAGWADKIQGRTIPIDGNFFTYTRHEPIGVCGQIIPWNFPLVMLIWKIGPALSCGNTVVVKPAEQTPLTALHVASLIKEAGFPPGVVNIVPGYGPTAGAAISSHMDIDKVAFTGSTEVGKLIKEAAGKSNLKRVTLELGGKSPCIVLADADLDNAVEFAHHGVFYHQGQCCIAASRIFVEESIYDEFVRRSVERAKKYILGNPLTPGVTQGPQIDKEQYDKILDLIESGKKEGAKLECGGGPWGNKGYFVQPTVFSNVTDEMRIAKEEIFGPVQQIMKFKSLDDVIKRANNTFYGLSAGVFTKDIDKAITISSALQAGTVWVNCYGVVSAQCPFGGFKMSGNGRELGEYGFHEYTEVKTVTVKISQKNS
Numbers stand for hits; n = inactive; u = inconclusive; x = not tested or not shown; ! = not confirmed by another sample; [ ] = remark or other dose. Unless noted, calls follow the shape of the dose curve; as a rule, active = well fitted inhibition curve with a large enough effect (not every such curve was filed as active); inconclusive = small, poorly fitted or top-dose-only effect, or another doubt; inactive = no such curve, though single readings can be large or run the other way.

SMILES | HttQ103 aggreg | LMNA splice mod | HPGD block | HTT ATP protect | ALDH1A1 inh
Cc1ccc(NC(=S)NC2CCN(Cc3ccccc3)CC2)cc1C | n | n | x | u | n
CCSc1nnc(NC(=O)CSc2nc3c(c(=O)n2CC)SC(C)C3)s1 (stereo unspecified) | 13µM | n | n | n | n
COc1ccc(OC)c(NS(=O)(=O)c2ccc(SC)cc2)c1 | n | u | n | n[10 µM] | 18µM
COc1ccc(CN2CCN(C(=O)c3cccs3)CC2)c(OC)c1OC | n | n | n | n | 17.8µM
Cc1ccc(NN2C(=O)C=C(c3ccccc3)C2=O)cc1 | u | u | x | n[10 µM] | 16µM
COc1ccc(OCCCC(=O)Nc2nc(-c3ccccn3)cs2)cc1 | n | n | x | n | 32µM
Cc1nn2c(NCCOCCO)c3c(nc2c1-c1ccccc1)CCCC3 | n | n | n | n | 31.6µM
CCn1c(SCC(=O)Nc2ccccc2)nc2c([nH]c3ccccc32)c1=O | x | n | x | x | x
O=C(NNc1nc2ccc(F)cc2s1)c1cccc(F)c1 | 12.6µM | x | x | x | n
CO/N=C\[C@@H](NS(=O)(=O)c1ccc(C)cc1)[C@H](C)/C=C\CC(=O)OC | x | x | x | n[10 µM] | u
C=CCOCC/C=C1/c2ccccc2C(OC)C1C (stereo unspecified) | x | x | x | n[10 µM] | n[13.5 µM]
COc1cccc(OCc2nnc(SCC(=O)N3c4ccccc4Sc4ccc(Cl)cc43)o2)c1 | n | u | n | n[10 µM] | 10µM
CCn1c(C)nc2cc(S(=O)(=O)C(F)(F)C(F)C(F)(F)F)ccc21 (stereo unspecified) | 7.1µM | u | u | n | n
Clc1ccccc1-c1nnc2sc(-c3ccc4c(c3)OCO4)nn12 | n | n | u | n[1.9 µM] | u
COC(=O)/C(=C/c1cn(C(C)=O)c2ccccc12)[N+](=O)[O-] | n[9.22 µM] | x | x | n[10 µM] | x
O=C(COc1ccc(Cl)cc1)N1CCN(C(=O)c2cccc(F)c2)CC1 | n | n | n | n | 14µM
CC(=O)Nc1cccc(NC(=O)Cc2nc(-c3ccccc3)sc2-c2ccc(C)cc2)c1 | n | n | n | n[10 µM] | n
CC1=C(C#N)C(c2cccnc2)C2=C(N1)c1ccccc1C2=O (stereo unspecified) | u | n | x | n | n
COc1ccc2c(c1)C(=O)/C(=C/C=C/c1ccccc1)CC2 | n | u | n | n[10 µM] | u
O=C1CN(C(=O)COC(=O)c2ccc(N3CCCCCC3)c([N+](=O)[O-])c2)c2ccccc2N1 | u | n | x | n[10 µM] | 7.9µM
C[C@H]1Cc2c(COc3ccccc3)nc3c(c2CO1)CN(C(=O)C1CCCCC1)CC3 | x | n[9.22 µM] | n | n[10 µM] | n[13.5 µM]
CC(C)n1c(=S)[nH]c2scc(-c3cccs3)c2c1=O | n[9.22 µM] | x | x | n[10 µM] | 13µM
COc1ccc(C(=O)NCCSC2CCCCC2)cc1 | n | n | n | n[0.074 µM] | 3.5µM
CC1(C)CC(Cc2nc(=S)[nH][nH]2)C(=O)O1 (stereo unspecified) | n | x | x | x | n
O=C(CSc1nnc(-c2ccc(O)cc2)n1Cc1ccco1)c1ccccc1 | n | n | n | n[10 µM] | u
SMILES | HttQ103 aggreg | LMNA splice mod | HPGD block | HTT ATP protect | ALDH1A1 inh
CC(=O)Oc1cc2c(c(C)c1OC(C)=O)CC=C1[C@]3(C)CC[C@]4(C)CC[C@@](C)(C(=O)O)CC4[C@]3(C)CC[C@]12C (stereo partly specified) | x | u | n | x | n
CN1CCc2ccccc2[C@@H]1Cc1ccccc1NC(=O)c1sc2ccccc2c1Cl | x | x | n | n[10 µM] | n[13.5 µM]
NC(=O)c1c(NC(=O)CCCC(=O)O)sc2c1CCCCCC2 | n | u | 28µM | x | n
Cc1ccc2c(c1)N(C(=O)N1CCC(C(=O)NC3CCCCCC3)CC1)CC(C)O2 (stereo unspecified) | x | n | x | x | x
Cc1ccc(CNC(=O)CCS(=O)(=O)c2ccc(Br)s2)o1 | n | n | n | n | 22.4µM
Cc1ccc(N(CCCCN2C(=O)c3ccccc3C2=O)C(=O)c2cccs2)cc1 | n | u | n | n | u
c1ccc(-n2ncc3c(NCc4cccs4)ncnc32)cc1 | n | n | 5µM | n[10 µM] | u
O=C(NCc1ccco1)c1ccc(Br)s1 | n | n | 16µM | n | u
CCCCC/C=C\C[C@@H]1O[C@H]1/C=C/C(O)C/C=C\CCCC(=O)O (stereo partly specified) | x | x | n | n | n
O=C(Oc1ccc(C(=S)N2CCCCC2)cc1)c1ccccc1F | u | x | x | n | 8.9µM
CC(C)Cn1c(SCC(=O)N2CCCCC2)nc2ccccc2c1=O | n | n | n | n[10 µM] | 22µM
O=c1cc(CSc2nnc(-c3ccccc3)o2)c2ccccc2[nH]1 | n | n | 7.9µM | n | n
Cc1c(C#N)c(NC(=O)CCl)n(Cc2cccs2)c1C | 20µM | u | x | n[10 µM] | u
Clc1nnc(N/N=C/c2ccccc2)c2ccccc12 | n | n | n | n[10 µM] | n
Fc1ccccc1NC(=S)N1CCN(Cc2ccccc2)CC1 | n | n | n | n[10 µM] | u
Cc1cnc(CNc2ncnc3ccc(-c4c(C)noc4C)cc23)cn1 | x | 7.08µM | x | n | n
O=C(NCCSCc1c(F)cccc1Cl)c1ccco1 | n | n | 5µM | n | 16µM
Cc1ccc2c(c1)c(=O)c(C(=O)c1ccncc1)cn2CC(=O)Nc1ccc(C(C)C)cc1 | x | n | x | x | x
O=[N+]([O-])c1ccc(N/N=C2/CCCCC2c2ccccn2)cc1 (stereo unspecified) | n | n | n | n[10 µM] | 0.045µM
CO[C@@H]1COC(=O)C/C=C\[C@H](C)COC(=O)[C@H](C)NC(=O)C/C=C\[C@H]1C | x | x | x | n[10 µM] | n[13.5 µM]
CCOC(=O)/C(C#N)=C1\CC2CCC1(C)C2(C)C (stereo unspecified) | n | n | x | n | 12.6µM
CC/C=C\CC[C@H](OC(=O)c1ccc(Br)cc1)C1=CCCCC1=O | x | x | x | n[10 µM] | n[13.5 µM]
CCN(CC)S(=O)(=O)c1ccc(-c2nnc(SCC(=O)Nc3cc(OC)cc(OC)c3)o2)cc1 | n | n | n | n | 13µM
COCCNC(=O)c1nn2cccnc2c1Cl | n | n | u | n | n
CCc1ccc(CNC(=O)c2cnc(N3CCCCC3)c3ccccc23)cc1 | x | n | x | x | x
SMILES | HttQ103 aggreg | LMNA splice mod | HPGD block | HTT ATP protect | ALDH1A1 inh
NC(=S)c1ncc(C(F)(F)F)cc1Cl | n[9.22 µM] | x | x | n[10 µM] | 28µM
O=C(O)c1ccc2c(c1)C1C=CCC1C(c1ccncc1)N2 (stereo unspecified) | n[9.22 µM] | x | x | n[10 µM] | x
CCN(CC)C(=O)Oc1cc(=O)n2c3c(cccc13)CCC2 | n | u | u | x | u
Cc1cc2c(C)nc(Cc3ccccc3)nc2o1 | n | n | n | n | 8.9µM
CCCC(=O)OCCNc1cc(Sc2nc3ccccc3[nH]2)c2nonc2c1[N+](=O)[O-] | u | u | 7.94µM | n[10 µM] | 7.08µM
CN1C(=O)CSc2ccc(NC(=O)NCCC3=CCCCC3)cc21 | n[9.22 µM] | n | n | n | 7.9µM
O=C(O)C1CCCN1C(=O)Nc1ccccc1 (stereo unspecified) | 1.1µM | n | n | n[0.074 µM] | n
O=c1cc(O)c2c(=O)n(Cc3ccccc3)c3ccccc3c2o1 | n | x | x | n | u
NCCC[C@@H](CC(=O)N[C@@H]1CCNC[C@H]1C(=O)N[C@H](CC(=O)N[C@@H](CCC(=O)O)CC(=O)O)Cc1c[nH]c2ccccc12)NC(=O)C[C@H](Cc1c[nH]c2ccccc12)NC(=O)[C@@H]1CNCC[C@H]1N | x | x | n | n | n
